# The supplement of paper PMC12636033
# ± gives the standard deviation of the averaged measurements. The full ranking holds about 33,000 sequences; the median of “E-score (rank enrichment, -0.5 to 0.5)” is about -0.0028, and the highest 2% start at about 0.23. The sample as a whole holds a higher share of the highest values than the screen did.
# Tested on: 2Sb-muMax20 (muMax20 with two 1,3-bis(methyl)benzene Cys staples, A13C/A17C and Q88C/A92C, C-terminal Lys)
# Test: PBM 8-mer E-score (E-score (rank enrichment, -0.5 to 0.5)); higher = stronger preferential binding
# Procedure: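 Protein binding microarray (universal PBM chip covering all 10-mers in fixed probe flanks) with chemically synthesized human Max(13-93) bHLH-LZ analogs (not full-length Max) bearing noncanonical residues (hArg, Tha, Aib, Nle at 65) and aromatic Cys staples. Read-out per 8-mer (and its reverse complement): E-score (rank-based enrichment, -0.5 to 0.5) and Z-score of median probe intensity.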
row,Sequence,PBM 8-mer E-score
1,AAACAAAA,0.133 ± 0.04
2,CGAACAAA,0.261 ± 0.021
3,GCGATCGC,0.261 ± 0.0046
4,GGCTACGA,-0.0832 ± 0.011
5,ACTCCGAC,-0.182 ± 0.046
6,ACATACAT,0.273 ± 0.025
7,GTATGAGA,0.0453 ± 0.12
8,ATACTTTA,0.254 ± 0.079
9,ACGCGCCC,0.00592 ± 0.048
10,AATACCCG,-0.105 ± 0.092
11,ACGCAACC,-0.0577 ± 0.0052
12,AAAGTGTA,0.185 ± 0.019
13,ACGGACTG,-0.167 ± 0.011
14,ACAGTGAG,-0.03 ± 0.013
15,TAATTGCA,0.178 ± 0.022
16,AGTGGGGA,0.3126 ± 0.0004
17,ACTTGCGG,-0.169 ± 0.047
18,AATTAGTC,0.0882 ± 0.024
19,CCCACCCA,0.387 ± 0.029
20,ACTTAAGC,-0.134 ± 0.061
21,ATATGGGC,0.192 ± 0.062
22,AGTGCGAC,-0.0265 ± 0.057
23,AATATGAC,0.166 ± 0.012
24,ATTCGTCC,0.232 ± 0.032
25,ACGGATCT,-0.242 ± 0.042

row,Sequence,PBM 8-mer E-score
1,CAGTTTGA,-0.0513 ± 0.03
2,AAGAGGGC,0.0019 ± 0.0019
3,CTTAAATA,0.056 ± 0.014
4,CTAACCGC,-0.0848 ± 0.018
5,AAATAGGC,0.0499 ± 0.12
6,CCGGTGGA,-0.167 ± 0.015
7,AATTAAAC,0.19 ± 0.065
8,TATAAACA,0.156 ± 0.011
9,ACTACTAG,0.241 ± 0.027
10,GACCGACC,-0.162 ± 0.012
11,AAAAGTAA,0.0725 ± 0.087
12,ACTGGTGC,-0.0379 ± 0.026
13,CCAATTGA,0.252 ± 0.0093
14,ATAATCAT,0.241 ± 0.044
15,GTCGCGAA,-0.208 ± 0.09
16,ATAAAGCA,0.261 ± 0.077
17,GGGATCCA,-0.0748 ± 0.046
18,CCATAGTA,0.161 ± 0.049
19,ATTAATTC,0.105 ± 0.042
20,CGAACATC,0.0524 ± 0.0016
21,ATATCCCG,0.0587 ± 0.04
22,GGTTCGCA,-0.146 ± 0.0032
23,GGAATGCC,-0.081 ± 0.011
24,AGGGGTTG,0.266 ± 0.068
25,ACGATCTG,-0.0575 ± 0.048

row,Sequence,PBM 8-mer E-score
1,AAATCCGA,0.0186 ± 0.034
2,AACAAATA,0.269 ± 0.024
3,CATTCGTC,-0.00288 ± 0.012
4,AGTGGGTC,-0.178 ± 0.017
5,ACAATACA,0.0315 ± 0.045
6,TAGCAATA,-0.02 ± 0.012
7,TAACGTAA,-0.00578 ± 0.0029
8,CACTAGGC,-0.0625 ± 0.012
9,TCCCATAA,0.0657 ± 0.052
10,ACATTGAT,0.105 ± 0.0059
11,AGACAAAA,-0.00983 ± 0.042
12,GAAGGGGA,-0.0692 ± 0.0026
13,ACCGCGGT,-0.115 ± 0.037
14,CAGCCATC,0.0539 ± 0.04
15,GCACAACC,-0.2359 ± 0.0019
16,AAAAGCTC,-0.0474 ± 0.048
17,GGCATCAC,0.0631 ± 0.11
18,CTTTACGA,-0.11 ± 0.061
19,TGCGCGAA,0.146 ± 0.011
20,CGATAACG,-0.0616 ± 0.034
21,ACCCTCCC,0.289 ± 0.04
22,AAGGTAAG,-0.0254 ± 0.00071
23,ATATCTTA,0.124 ± 0.0016
24,GAATAAAA,0.0229 ± 0.074
25,CAAGGGGA,0.24 ± 0.015

row,Sequence,PBM 8-mer E-score
1,CCACCTTC,0.0963 ± 0.024
2,CGGTCGGA,-0.196 ± 0.0063
3,GCCCCACC,0.289 ± 0.051
4,ACTCTGCT,-0.214 ± 0.017
5,ATTTTAAA,0.126 ± 0.03
6,ATCAATTG,0.257 ± 0.0066
7,CCTATAGC,0.264 ± 0.036
8,AAACCGTT,-0.108 ± 0.016
9,ATACAGTA,0.223 ± 0.018
10,GAACATAA,0.198 ± 0.058
11,ACTGCGCC,-0.18 ± 0.0093
12,GCCGCCCA,-0.145 ± 0.07
13,ACGGAAGA,-0.0282 ± 0.0086
14,CATGTTCA,0.151 ± 0.025
15,GATTCATA,0.178 ± 0.02
16,GAAGGAGA,0.278 ± 0.031
17,CTCTAGTA,0.103 ± 0.0078
18,ACTTTCTA,0.241 ± 0.012
19,ATGAAAAC,0.0577 ± 0.019
20,CGGCGCAA,-0.0906 ± 0.015
21,GCGTGATA,0.113 ± 0.028
22,TTCCTCAA,-0.0714 ± 0.003
23,CATGCATG,0.349 ± 0.03
24,ATAACGTG,0.277 ± 0.022
25,CAATAACA,0.232 ± 0.0098

row,Sequence,PBM 8-mer E-score
1,ACGGCCAA,-0.0314 ± 0.0051
2,ATTAATAG,0.186 ± 0.045
3,ATATATCC,0.24 ± 0.015
4,ATATCCGC,-0.0334 ± 0.094
5,AGGTATAA,0.147 ± 0.0065
6,AAAATCTA,0.00391 ± 0.078
7,GGGAATAA,0.273 ± 0.024
8,TCGGACGA,-0.0961 ± 0.011
9,AAAGCATG,0.181 ± 0.039
10,GTACGCAA,-0.0811 ± 0.049
11,AGTGGGAG,-0.0115 ± 0.017
12,CTTCCCGC,0.0401 ± 0.037
13,ACACCCCA,0.224 ± 0.036
14,AGGGGCCA,0.0356 ± 0.053
15,CTATAAGA,0.0167 ± 0.02
16,GCCCATAA,0.0149 ± 0.062
17,CGAAGGCC,-0.212 ± 0.015
18,GCGGGACA,-0.0586 ± 0.068
19,CATGCAAC,0.247 ± 0.027
20,AAGGGAGG,0.0917 ± 0.039
21,ATAAATTG,0.165 ± 0.082
22,TAGCTACA,0.0611 ± 0.017
23,CGAACATA,0.233 ± 0.037
24,AAATAATC,-0.0306 ± 0.048
25,ATTGCTAG,0.141 ± 0.019

row,Sequence,PBM 8-mer E-score
1,ATAAACAA,0.157 ± 0.019
2,AACATGGA,-0.00271 ± 0.005
3,ATACGTTG,0.11 ± 0.057
4,GGGTTGTA,0.0272 ± 0.0033
5,AAAAATTA,0.0513 ± 0.022
6,AAATACAA,0.0975 ± 0.074
7,ATGTTTAC,0.195 ± 0.0024
8,CTCCCCTA,0.182 ± 0.019
9,ATAAATAC,0.288 ± 0.028
10,GTATTAGA,0.201 ± 0.063
11,TAAGTTCA,-0.0564 ± 0.0074
12,AGGGGGAG,-0.0302 ± 0.048
13,GGATGGCA,0.267 ± 0.059
14,ATTGATGC,0.125 ± 0.018
15,GCGCGGGA,-0.038 ± 0.036
16,GGCCCCAC,0.103 ± 0.019
17,AACTGTGA,-0.0892 ± 0.026
18,CCTGACCC,-0.146 ± 0.077
19,CCAACCCC,0.19 ± 0.044
20,ATAGCAAC,0.031 ± 0.02
21,CCTAGAGC,-0.0448 ± 0.0096
22,GCACCAGA,-0.126 ± 0.045
23,AATACAAC,0.218 ± 0.053
24,ATAATGTC,0.238 ± 0.021
25,GTGGGGCA,0.0926 ± 0.0061

row,Sequence,PBM 8-mer E-score
1,CTAACAAG,0.0426 ± 0.045
2,CATGCCCG,0.114 ± 0.033
3,AAACGTTT,0.171 ± 0.011
4,AGACTGCC,-0.138 ± 0.008
5,CGATTGCA,-0.00806 ± 0.061
6,CCCCGCCC,0.355 ± 0.037
7,CGGACTAG,-0.0898 ± 0.0032
8,GTTCGTAA,-0.00989 ± 0.0088
9,CGAACCGA,-0.228 ± 0.013
10,AGTTCGTA,-0.119 ± 0.064
11,AGCGAGGA,-0.0458 ± 0.014
12,ATATAAGA,0.249 ± 0.011
13,CTATTCAC,-0.0182 ± 0.015
14,ATCACCCG,-0.202 ± 0.044
15,AATTAAGC,0.121 ± 0.063
16,AAAGTTAT,0.0271 ± 0.025
17,CAGACATG,-0.0511 ± 0.076
18,AGGTAAAT,0.0873 ± 0.074
19,CTCGGCGA,-0.0762 ± 0.055
20,ACACCTCA,0.0903 ± 0.038
21,GGGAATCA,-0.0266 ± 0.031
22,ACATGGGA,0.0654 ± 0.083
23,AGGGGTTA,0.135 ± 0.04
